The text below walks through data of PubChem BioAssay (NCATS).

Experiment [1] is described as follows: AP1 Signaling Pathway (AID 357). Further: on the % scale 0 is the no-effect control and ±100 the full control effect. The note with it: ME-180 AP-1-bla reporter, EGF-induced, beta-lactamase ratio, 5 h; at 17.2 µM (top of the series). The gist of the method:
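AP-1-bla ME-180 cells with beta-lactamase reporter under AP-1 response element, stimulated with EC50 EGF; compounds titrated, 5 hours at 37 degrees Celsius. CCF4 read at 460/530 nm ratio; positive and negative modulators judged by AC50.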

Experiment [2] deals with Cytochrome P450 1A2 (Homo sapiens) (UniProt P05177). The experiment is described as follows: p450-cyp1a2 (AID 410; calls by dose curve;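 further: -100% = full effect of reference inhibitor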). Particulars: recombinant CYP1A2, luciferin-ME demethylation, luminescence; series mostly up to 25.6 µM. The gist of the method: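 Luminescent demethylation readout: Luciferin-ME (100uM, equal to Km) turned over by 20nM CYP1A2 for 60 min at room temperature after NADPH regeneration addition, following 10 min compound preincubation. Normalization used 57 uM furafylline as full inhibition.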

A short description of experiment [3]: NFAT Signaling Pathway (AID 444).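 Further: carbachol stimulus at about its EC50 of 1 µM final; on the % scale 0 is the no-effect control and ±100 the full control effect.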 Particulars: Jurkat NFAT-bla M1, carbachol, beta-lactamase ratio, 5 h; at 17.2 µM (top of the series). The gist of the method: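 Jurkat cells with NFAT-driven β-lactamase reporter and co-expressed M1 receptor, stimulated with carbachol (final 1 uM, ~EC50), compound titration, 5 h at 37 °C. CCF4 loaded 1 h at RT; 460/530 nm ratio gave %activity and AC50.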

Experiment [4] has as its target Glucocorticoid receptor (Homo sapiens) (UniProt P04150). As to the kind of experiment: GR-GFP Redistribution (AID 450;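 active means compounds whose dose series gives a full or clear partial fitted curve of increased nuclear translocation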; further: potency means the concentration at half of the fitted maximal effect). Particulars: U2OS GR-GFP nuclear translocation, laser cytometry, 2 h.
For experiment [5] the target is unchanged. As to the kind of experiment: GR-EFC Redistribution (AID 451; calls by dose curve; further: potency means the concentration at half of the fitted maximal effect). The note with it: CHO-K1 GR-EFC translocation, beta-gal luminescence, 2 h. The procedure, abridged: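 CHO-K1 cells expressing nuclear EA and GR-ED fragments of b-gal; compounds titrated up to 46 uM final, 2 h at 37 C. GR nuclear translocation read as complemented b-gal luminescence after 1 h RT detection.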

Experiment [6] deals with Mitogen-activated protein kinase 10 (Mus musculus) (UniProt Q61831). As to the kind of experiment: JNK3 AlphaScreen Assay (AID 530).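 Further: kinase came from lysate of stimulated human HepG2 cells; signal reports phosphorylation of biotinylated GST-cJun 1-79 at Ser73 with 10 µM ATP; on the % scale 0 is the no-effect control and ±100 the full control effect.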 Particulars: JNK3 lysate, c-Jun phosphorylation; series mostly up to 25.6 µM. The procedure, abridged:
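Activity was read by AlphaScreen after JNK3-containing HepG2 lysate (cytokine pre-activated) phosphorylated biotinylated GST-cJun with 10 uM ATP at room temperature. Phospho-Ser73 cJun antibody with Protein-A acceptor beads provided detection.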

The nature of experiment [7]: Cell Viability - BJ (AID 421; calls by dose curve;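 further: potency means the concentration at half of the fitted maximal effect; cells exposed to compound for 40 hours at 37 °C before readout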). The note with it: BJ fibroblast viability, qHTS. The gist of the method:
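Luminescent ATP signal (CellTiter-Glo, 20 min at room temperature) served as the read-out of viable BJ cells after 40 hours of compound treatment. Responses were scaled between DMSO and 100 uM tamoxifen, and AC50 values were obtained by Hill modeling.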

Experiment [8] is described as follows: Cell Viability - Jurkat (AID 426;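 active means dose-dependent loss of cell ATP signal giving a full or clear fitted curve, ranked by lower potency value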;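 further: potency means the concentration at half of the fitted maximal effect; cells exposed to compound for 40 hours at 37 °C before ATP read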). Particulars: qHTS. The procedure, abridged: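 Cytotoxicity taken as drop in cellular ATP (CellTiter-Glo luminescence, 20 min room temperature) after 40 hr, 37C treatment of 5000 Jurkat Clone E6-1 cells per well; concentration-response fitted with Hill equation for AC50.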
On the technique in general: qHTS replaces the single test concentration by a dilution series.

Experiment [9] in a line: Cell Viability - Hek293 (AID 427;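 active means compounds whose dose-response curve shows a full or clear partial loss of cell viability, called from curve shape rather than a numeric limit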;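 further: potency means the concentration at half of the fitted maximal effect; cells exposed to compound for 40 hours at 37 °C before reading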). Particulars: qHTS. The gist of the method: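 Luminescent ATP read-out (CellTiter-Glo, 20 min RT) after 40 hr compound exposure at 37 °C in complete medium. Signal normalized to DMSO (basal) and 100 uM tamoxifen (100% inhibition); concentration-response fitted with the standard Hill equation to give AC50.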
Experiment [10] can be described thus: Cell Viability - HepG2 (AID 433; calls by dose curve; further: potency means the concentration at half of the fitted maximal effect). The note with it: qHTS. The procedure, abridged: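 Read-out is luciferase-based quantitation of cellular ATP as a measure of viable HepG2 cells after 40 h treatment at 37 °C. Signal decrease is scaled between DMSO-only and 100 uM tamoxifen controls, with AC50 fitted by the Hill equation.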
A short description of experiment [11]: Stat Signaling Pathway (AID 446).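 Further: ME-180 cervical cancer cells given 40 pM IL-6 alongside compound; SIE-controlled beta-lactamase reporter measured as 460/530 nm FRET emission ratio; on the % scale 0 is the no-effect control and ±100 the full control effect.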 The note with it: ME-180 (cervical carcinoma) SIE beta-lactamase reporter, IL-6 stimulated, 5 h; at 17.2 µM (top of the series). The gist of the method:
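Compound effects on IL-6-induced STAT reporter activity were measured in ME-180 cells. After overnight culture, cells were co-treated with 40 pM IL-6 for 5 hrs before beta-lactamase substrate loading at room temperature.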

Experiment [12] can be described thus: Cell Viability - N2a (AID 540; active means well fitted curve in the direction sought with a large enough effect; an effect the other way counts as inactive or inconclusive; further: potency means the concentration at half of the fitted maximal effect; nearly all actives have a fitted effect of over 45% in size). The note with it: N2a mouse neuroblastoma cell viability; activity change, negative = cytotoxicity: at 92.2 µM (top of the series). The procedure, abridged:
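CellTiter-Glo ATP luminescence, read 20 min after reagent at room temperature, reported viability following 40 h compound treatment at 37 °C. N2a mouse neuroblastoma cells seeded 1500/well; Hill equation gave AC50.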

Experiment [13] in a line: Cell Viability - HUV-EC-C (AID 542; active means well fitted curve in the direction sought with a large enough effect; an effect the other way counts as inactive or inconclusive; further: potency means the concentration at half of the fitted maximal effect; nearly all actives have a fitted effect of over 35% in size). Particulars: HUV-EC-C endothelial cell viability, qHTS; series mostly up to 92.2 µM. The procedure, abridged: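 CellTiter-Glo luminescence measured ATP loss in HUV-EC-C cells (1000/well) after 40 hr compound exposure at 37 °C, in complete culture medium. Concentration-response data were Hill-fitted to give AC50.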
A short description of experiment [14]: Cell Viability - H-4-II-E (AID 543; active means well fitted curve in the direction sought with a large enough effect; an effect the other way counts as inactive or inconclusive; further: nearly all actives have a fitted effect of over 35% in size; further: potency means the concentration at half of the fitted maximal effect). The note with it: H-4-II-E rat hepatoma viability; series mostly up to 92.2 µM. The procedure, abridged:
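CellTiter-Glo luminescence (intracellular ATP) measured after 40 h compound exposure at 37 °C in H-4-II-E rat hepatoma cells seeded at 1500/well. Values are AC50s fitted with the standard Hill equation.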

A short description of experiment [15]: Cell Viability - NIH 3T3 (AID 541; active means well fitted curve in the direction sought with a large enough effect; an effect the other way counts as inactive or inconclusive;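 further: plate controls were DMSO alone for no effect and tamoxifen positive control for full effect; nearly all actives have a fitted effect of over 25% in size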). The note with it: NIH 3T3 cell viability, qHTS; activity change, negative = cytotoxicity: at 92.2 µM (top of the series). The procedure, abridged: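 Intracellular ATP (CellTiter-Glo luminescence, 20 min at room temperature) measured after 40 hr compound exposure at 37 °C of 1000 NIH 3T3 mouse fibroblasts/well in complete medium; AC50 derived by Hill-equation modelling of qHTS concentration-response curves.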

Experiment [16] is described as follows: Cell Viability - Renal Proximal Tubule (AID 545; active means well fitted curve in the direction sought with a large enough effect; an effect the other way counts as inactive or inconclusive;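 further: 0% = DMSO only and -100% = 100 µM tamoxifen; nearly all actives have a fitted effect of over 40% in size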). Particulars: renal proximal tubule cells viability, primary cells of rat origin; activity change, negative = cytotoxicity: at 91.7 µM (top of the series). The gist of the method: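 Luminescent ATP signal (CellTiter-Glo) served as the viability read-out after 40 hr compound exposure of freshly isolated rat proximal tubule cells at 37 °C. Concentration-dependent ATP loss was fitted with the Hill equation to give AC50.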

A number with no mark means an inactive call. Results filed as inconclusive are left out. Calls of active or inactive are those of the source. Unless noted, the call rests on the fitted dose curve; in most records, active means well fitted curve in either direction with a large enough effect (not every such curve was filed as active); inconclusive means small, poorly fitted or top-dose-only effect, or another doubt; inactive means flat fitted curve, though single readings scatter.

Glucocorticoid receptor (Homo sapiens), sequence (P04150 whole entry, looked up, the tested form may be a part): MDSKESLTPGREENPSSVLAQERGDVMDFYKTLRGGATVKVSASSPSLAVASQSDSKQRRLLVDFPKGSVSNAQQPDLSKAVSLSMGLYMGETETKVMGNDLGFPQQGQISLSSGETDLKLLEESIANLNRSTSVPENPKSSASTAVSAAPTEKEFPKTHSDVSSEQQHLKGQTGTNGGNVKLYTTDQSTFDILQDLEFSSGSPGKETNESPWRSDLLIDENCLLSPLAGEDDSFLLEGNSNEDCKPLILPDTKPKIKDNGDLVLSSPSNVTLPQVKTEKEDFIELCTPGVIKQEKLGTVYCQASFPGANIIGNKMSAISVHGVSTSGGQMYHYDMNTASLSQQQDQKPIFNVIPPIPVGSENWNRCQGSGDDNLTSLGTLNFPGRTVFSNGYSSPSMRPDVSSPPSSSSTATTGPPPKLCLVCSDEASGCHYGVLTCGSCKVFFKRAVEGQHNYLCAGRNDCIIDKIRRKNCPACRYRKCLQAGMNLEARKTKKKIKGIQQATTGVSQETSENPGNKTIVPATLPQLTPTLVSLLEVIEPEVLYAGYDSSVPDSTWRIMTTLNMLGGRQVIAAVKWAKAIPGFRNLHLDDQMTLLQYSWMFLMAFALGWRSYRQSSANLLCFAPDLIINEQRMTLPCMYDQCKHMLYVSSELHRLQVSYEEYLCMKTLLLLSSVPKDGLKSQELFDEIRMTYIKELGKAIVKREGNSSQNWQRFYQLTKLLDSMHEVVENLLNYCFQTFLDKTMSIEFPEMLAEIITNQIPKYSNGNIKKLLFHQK
Cytochrome P450 1A2 (Homo sapiens), sequence (P05177 whole entry, looked up): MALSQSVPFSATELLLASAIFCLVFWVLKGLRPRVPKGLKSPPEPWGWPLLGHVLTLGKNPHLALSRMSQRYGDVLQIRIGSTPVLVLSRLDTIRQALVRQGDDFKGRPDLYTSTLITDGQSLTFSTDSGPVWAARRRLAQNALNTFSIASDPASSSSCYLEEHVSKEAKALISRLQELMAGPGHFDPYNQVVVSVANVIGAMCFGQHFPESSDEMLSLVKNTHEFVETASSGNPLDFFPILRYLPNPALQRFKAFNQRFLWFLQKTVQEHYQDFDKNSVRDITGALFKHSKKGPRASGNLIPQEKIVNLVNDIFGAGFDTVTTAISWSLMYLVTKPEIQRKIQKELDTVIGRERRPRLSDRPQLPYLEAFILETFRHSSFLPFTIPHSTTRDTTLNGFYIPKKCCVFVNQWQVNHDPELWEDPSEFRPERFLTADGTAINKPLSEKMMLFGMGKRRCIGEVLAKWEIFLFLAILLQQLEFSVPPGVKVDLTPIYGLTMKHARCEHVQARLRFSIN

In the case of `Nc1nc2ncc(CNc3ccc(C(=O)N[C@@H](CCC(=O)O)C(=O)O)cc3)nc2c(=O)[nH]1`, the activity change, negative = inhibition in experiment [1] was 0.033%; in [3], 2.08%. Also, in experiment [2], the Potency result was “inactive”. The Potency in experiment [4] and in experiment [5] was more than 20.6 µM throughout. Also, in experiment [6], the outcome was inactive.

As for `CC(=O)OCC(=O)[C@@]1(O)[C@H](C)C[C@H]2[C@@H]3CCC4=CC(=O)C=C[C@]4(C)[C@@]3(F)[C@@H](O)C[C@@]21C`, the activity change, negative = inhibition in experiment [1] is -10.4%; in [3], 29.8%.

As to `Oc1c(Cl)cc(Cl)cc1Sc1cc(Cl)cc(Cl)c1O`, the activity change, negative = inhibition was -12.3% in experiment [1] and -126% (active) in [3]. Further, the Potency in experiment [7] was more than 92 µM; in experiment [8] it was 47.8 µM (active); in [9], 36.2 µM (active); in experiment [10], 27.9 µM (active); in experiment [4], more than 20.6 µM; in experiment [12] it was 31.6 µM (active). Moreover, the Potency in experiment [13] was 20 µM (active); in experiment [14], 31.6 µM (active). For the same compound, in experiment [11], the activity, negative = inhibition was -99.1% (active). For the same compound, the call in [6] was inactive.

As for `C[C@@H]1C[C@H]2[C@@H]3CCC4=CC(=O)C=C[C@]4(C)[C@@]3(F)[C@@H](O)C[C@]2(C)[C@H]1C(=O)CO`, the activity change, negative = inhibition in [1] was 0.15%; in [3] it was -16.3%. Also, in [11], the activity, negative = inhibition is 1.17%. In experiment [4], the Potency is more than 20.6 µM.

As for `C[C@]12CC[C@H]3[C@@H](CCC4=CC(=O)CC[C@@]43C)[C@@H]1CC[C@@H]2C(=O)CO`, the values for the activity change, negative = inhibition in experiment [1] and in experiment [3] were 12.4% and -13.6%, respectively. Also, the activity, negative = inhibition in [11] is 1.53%. In [4], the Potency is 0.0356 µM (active).

Take `CC(C)(C)CC(C)(C)c1ccc(OCCOCC[N+](C)(C)Cc2ccccc2)cc1`: the activity change, negative = inhibition in [1] is -12.6%. In addition, the Potency in experiment [7] is 52.9 µM (active); in experiment [8], 26.8 µM (active); in [10], 57.8 µM (active); in experiment [12], 5.01 µM (active); in experiment [13], 50.1 µM (active). In experiment [11], the activity, negative = inhibition was -2.12%. In [6], the compound was classed as inactive. The activity change, negative = cytotoxicity is -129% (active) in experiment [15] and -90% (active) in [16]. Moreover, the Potency result in experiment [14] is “inactive”.

With `CCn1cc(C(=O)O)c(=O)c2cnc(N3CCCC3)nc21`, the values for the activity change, negative = inhibition in experiment [1] and in experiment [3] were 5.94% and 5.83%, respectively. The activity, negative = inhibition in [11] is 2.28%. The Potency in experiment [4] and in experiment [5] was more than 20.6 µM throughout. For the same compound, the compound was called inactive in experiment [6].

Take `C[C@H](CCC(=O)O)[C@H]1CC[C@H]2[C@@H]3C(=O)C[C@@H]4CC(=O)CC[C@]4(C)[C@H]3CC(=O)[C@]12C`: the values for the activity change, negative = inhibition in [1] and in experiment [3] were 8.36% and 13.3%, respectively. Moreover, the Potency in experiment [4] is more than 20.6 µM.

Regarding `CN1CCN(C(c2ccccc2)c2ccccc2)CC1`, in [1], the activity change, negative = inhibition is 4.01%. The Potency result in experiment [2] is “inactive”. Also, the activity, negative = inhibition in experiment [11] is 3.06%. The Potency in [4] and in experiment [5] was more than 20.6 µM in each case. The compound was called inactive in [6].
